Sampled rows, rich in hits. Any-hit rate of the full collection: about 3%.
TRAIL sens C8 – viability loss with TRAIL in NB7+C8 cells, primary screen, TRAIL sensitizer project, cell-based, ATPlite luminescence | 360,000 tested, 1% active | inhibition (viability loss, TRAIL sensitization), % at 10 µM;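 active means compounds causing at least 50% loss of cell viability in the single-dose screen, relative to plate controls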
SENP6 inh – SENP6 protease inhibitors, primary screen, biochemical, luminescence, uHTS. Recombinant SENP6 catalytic domain, aminoluciferin luminescence. inhibition, % at 10 µM. 330,000 tested, 1.8% active;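 active means inhibition above about 50% at the single tested dose, limit read from the data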
SENP8 block-1 – SENP8 protease inhibitors, primary screen, biochemical, luminescence. Sentrin-specific protease 8 (Homo sapiens), Q96LD8. purified SENP8, Z-RLRGG-aminoluciferin cleavage. inhibition, % at 10 µM. 330,000 tested, 1.2% active; in the data active means inhibition above about 50%
Target sequence (Q96LD8 whole entry, looked up): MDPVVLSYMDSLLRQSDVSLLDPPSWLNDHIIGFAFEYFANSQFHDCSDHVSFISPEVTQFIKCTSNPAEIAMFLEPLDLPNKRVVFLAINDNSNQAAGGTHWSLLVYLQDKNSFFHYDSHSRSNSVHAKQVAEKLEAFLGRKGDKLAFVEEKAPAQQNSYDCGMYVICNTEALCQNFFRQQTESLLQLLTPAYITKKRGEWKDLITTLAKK
SENP7 inh – SENP7 protease inhibitors, primary screen, biochemical, luminescence, uHTS; Sentrin-specific protease 7 (Homo sapiens), Q9BQF6; recombinant SENP7, Z-RLRGG-aminoluciferin luminescence, 40 min; inhibition, % at 5 µM; 330,000 tested, 1.5% active;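 active means inhibition above about 50% at the single test dose, limit read from the data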
Target sequence (Q9BQF6 706-1050 limits assumed): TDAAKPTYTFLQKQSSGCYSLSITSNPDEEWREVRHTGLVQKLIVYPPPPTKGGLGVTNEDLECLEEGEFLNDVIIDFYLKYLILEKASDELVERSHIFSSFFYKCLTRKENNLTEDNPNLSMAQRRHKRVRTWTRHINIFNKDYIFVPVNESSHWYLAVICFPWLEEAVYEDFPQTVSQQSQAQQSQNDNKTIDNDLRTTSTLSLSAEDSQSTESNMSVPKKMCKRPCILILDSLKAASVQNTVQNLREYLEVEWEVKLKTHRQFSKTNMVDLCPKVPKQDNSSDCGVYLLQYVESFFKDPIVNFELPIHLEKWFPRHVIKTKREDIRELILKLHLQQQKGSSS
PPC-1+TRAIL kill – compounds killing PPC-1 cancer cells with TRAIL present, primary screen, TRAIL potentiator project, ATPLite luminescence, uHTS | cell killing (% activity), % at 4 µM or 5 µM | AID 1443, 2008 | PPC-1 cells + TRAIL, ATPLite viability luminescence | 220,000 tested, 0.41% active;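 active means cell killing above 50% in the first pass at 4 µM, then a duplicate retest at 5 µM averaging 50% or more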
SENP8 block-2 – human SENP8 protease inhibitors, primary screen, biochemical, fluorescence, Nedd8 protein substrate, uHTS | 360,000 tested, 0.64% active | recombinant SENP8 | AID 602440, 2012 | inhibition, % at 20 µM; in the data active means inhibition mostly above about 40%, no sharp cut-off; inactive means mostly below about 27%
Each line names hits and unclear results; the compound was inactive in the other large screens.

O=c1cc(-c2ccccc2Cl)oc2cc(O)cc(O)c12	none
C#CCN(C[C@@H]1[C@@H](OC(=O)Nc2cccs2)[C@@H](OC(=O)Nc2cccs2)Cn2c(=O)ccc(=O)n21)S(=O)(=O)c1ccc(C)cc1	TRAIL sens C8 86.2 (no result: SENP6 inh, SENP8 block-1, SENP7 inh, PPC-1+TRAIL kill)
CCOC(=O)Cc1ccc(Nc2nc(NCCOC)nc3ccsc23)cc1	none (no result: SENP6 inh, SENP8 block-1, SENP7 inh, PPC-1+TRAIL kill)
Cn1nc(C(F)(F)F)c(-c2ccc(F)cc2)c1NC(=O)c1cccnc1	none
COC(=O)[C@@]12C[C@@H](CC(=O)N3CCSCC3)C(=O)N(Cc3ccccc3)C1=CCC(C)(C)C2	none (no result: SENP6 inh, SENP8 block-1, SENP7 inh, PPC-1+TRAIL kill)
CC1(c2nnc(-c3cccc(Cl)c3)o2)CC(c2ccccc2F)=NO1 (centres undefined)	none (no result: PPC-1+TRAIL kill)
O=C(NCc1cccs1)c1cc(-c2ccc(O)cc2)on1	none
Cc1cccc(NC(=O)Nc2cccc(F)c2)n1	none
CC1=C(C(=O)N(C)C)CC(CC(=O)NCc2cccc3ccccc23)C(=O)N1Cc1ccc(F)cc1 (centres undefined)	none (no result: SENP6 inh, SENP8 block-1, SENP7 inh, PPC-1+TRAIL kill)
CSc1nc(NCCN(C)C)c2sc3nc(-c4ccco4)c4c(c3c2n1)CCC4	TRAIL sens C8 83.0 (no result: SENP6 inh, SENP8 block-1, SENP7 inh, PPC-1+TRAIL kill)
COc1ccccc1C(=O)Nc1nc2cc3c(cc2s1)OCO3	SENP7 inh 79
COc1cccc(CNC(=O)CCC2CCCN(C(=O)c3ccoc3)C2)c1 (centres undefined)	none
Cc1cc(C)c2sc(N(CCCN(C)C)C(=O)c3ccc(S(=O)(=O)N4CCCc5ccccc54)cc3)nc2c1	TRAIL sens C8 74 (no result: PPC-1+TRAIL kill)
Cn1cccc1/C=C1\SC(=S)N(Nc2ccccc2)C1=O	SENP8 block-2 43
Cc1cc(C(=O)Nc2ccccn2)no1	none
O=C(NCc1ccc(Cl)cc1)c1ccc(CSc2nc3ccncc3[nH]2)cc1	none
Cc1ccc(C(=O)Nc2cccc(C(=O)NC3CCCC3)c2)cc1	none (no result: PPC-1+TRAIL kill)
CCCNC1=C(N(C(C)=O)c2cccc(F)c2)C(=O)c2ccccc2C1=O	TRAIL sens C8 76, PPC-1+TRAIL kill 70 (no result: SENP6 inh, SENP8 block-1, SENP7 inh)
COc1ccc(/C(C)=N/NC(=O)c2ccccc2N)cc1	none
COc1ccc2oc(=N)c(C(=O)Nc3cccc(C)c3C)cc2c1	none (no result: PPC-1+TRAIL kill)
Nc1cc(N)c(OCC(F)(F)F)cc1OCC(F)(F)F	SENP8 block-2 85.3
CCc1ccc(NC(=O)c2nc(S(=O)(=O)Cc3ccccc3)ncc2Cl)cc1	TRAIL sens C8 96 (no result: PPC-1+TRAIL kill)
CCN(Cc1ccncc1)Cc1cn[nH]c1-c1cc(OC)c(OC)c(OC)c1	none
O=C(O)C1CCN(C(=O)c2ccc3c(c2)OCO3)CC1	none (no result: PPC-1+TRAIL kill)
CC12CCC(=O)N1C(C(=O)Nc1cccc(F)c1)CS2 (centres undefined)	none (no result: PPC-1+TRAIL kill)
Cc1[nH]n(-c2ccccc2)c(=O)c1C(c1cccc([N+](=O)[O-])c1)c1c(C)[nH]n(-c2ccccc2)c1=O	SENP8 block-2 49
CC(C)(C)c1cc(CCC(=O)NCCc2ccccn2)cc(C(C)(C)C)c1O	none (no result: PPC-1+TRAIL kill)
CCN(c1ccccc1)S(=O)(=O)c1ccc(Cl)c(NC(=O)COC(=O)c2cc(O)c3ccccc3c2O)c1	SENP6 inh 62 (no result: TRAIL sens C8, SENP8 block-2)
O=C(OCn1ncc(Cl)c(Cl)c1=O)c1ccccc1Cl	TRAIL sens C8 87 (no result: SENP6 inh, SENP8 block-1, SENP7 inh)
CC(OC(=O)CNC(=O)c1ccc2ccccc2c1)C(=O)NC1CCCCC1C (centres undefined)	none (no result: PPC-1+TRAIL kill)
O=c1c2c(nc3cc(-c4ccccc4Cl)[nH]n13)CCS2	SENP6 inh 85, SENP8 block-1 77
Nc1ccccc1C#CC(=O)c1ccccc1	TRAIL sens C8 64 (no result: PPC-1+TRAIL kill)
CCn1cc(C(=O)NCc2ccco2)c(=O)c2cc(S(=O)(=O)N3CC(C)CC(C)C3)ccc21 (centres undefined)	TRAIL sens C8 83, PPC-1+TRAIL kill 55
COc1ccc2sc(N(CCCN(C)C)C(=O)c3ccc(S(=O)(=O)N4CCc5ccccc5C4)cc3)nc2c1	TRAIL sens C8 93 (no result: PPC-1+TRAIL kill)
CCOC(=O)C1Nc2ccc(Br)cc2C2C=CCC12 (centres undefined)	SENP8 block-2 58.8 (no result: PPC-1+TRAIL kill)
O=C(COC(=O)c1n[nH]c2ccccc12)NC(=O)NC12CC3CC(CC(C3)C1)C2	TRAIL sens C8 57
O=C(CCCO)c1ccc2c(c1)OCCO2	none
CC1(C)Cc2c(sc(NC(=O)COc3cccc4ccccc34)c2C#N)C(C)(C)N1	TRAIL sens C8 85
CCOc1cc(C)nc(N2CCC(C(=O)NC3CC3)CC2)n1	none (no result: SENP6 inh, SENP8 block-1, SENP7 inh, PPC-1+TRAIL kill)
O=C(NCCN1CCOCC1)c1ccncc1	none
O=c1/c(=C/c2ccccn2)sc2nc3ccccc3n12	TRAIL sens C8 54.4, SENP6 inh 84.2, SENP8 block-1 79.0, SENP7 inh 97.7
Cc1ccc(Nc2ccc([N+](=O)[O-])ccc2=O)cc1	SENP8 block-2 43 (no result: PPC-1+TRAIL kill)
CCCc1cc(=O)oc2c3c(c4c(c12)OC(C)(C)C=C4)OC(C)C(C)C3O (centres undefined)	TRAIL sens C8 78
CCCCCCCCN1C(=O)[C@H](CC(=O)N2CCN(C(=O)C3CC3)CC2)C[C@@]2(C(=O)OC)CC(C)(C)CC=C12	none (no result: SENP6 inh, SENP8 block-1, SENP7 inh, PPC-1+TRAIL kill)
O=C(CN1C(=O)c2ccccc2S1(=O)=O)c1ccccc1F	TRAIL sens C8 46 (no result: PPC-1+TRAIL kill)
Nc1cc2sc(-c3ccc(C(=O)O)cc3)nc2cc1Cl	TRAIL sens C8 57, SENP6 inh 97, SENP8 block-1 98, SENP7 inh 100, PPC-1+TRAIL kill 51
CCc1nc2ccc(C(=O)NCc3cccs3)cn2c1N(CC)Cc1cccc(Br)c1	none (no result: SENP6 inh, SENP8 block-1, SENP7 inh, PPC-1+TRAIL kill)
Cc1cccc(S(=O)(=O)NC(=O)C2(C)CCN2C(=O)Cc2ccc(C(C)(C)C)cc2)c1 (centres undefined)	none (no result: SENP6 inh, SENP8 block-1, SENP7 inh, PPC-1+TRAIL kill)
O=C(CC(=O)c1cccs1)c1ccncc1	none (no result: SENP6 inh, SENP8 block-1, SENP7 inh, PPC-1+TRAIL kill)
COc1ccccc1C1CCN(C(=O)c2cccc([N+](=O)[O-])c2)CC1	none
Brc1csc(/C=N/Nc2nc3ccccc3s2)c1	SENP8 block-1 57.2, SENP7 inh 75.7
CN(CC(=O)Nc1ccccc1C(F)(F)F)C(=O)c1cccc(-n2cccc2)c1	none (no result: PPC-1+TRAIL kill)
COc1ccc(C(=O)NNC(=S)NC(=O)/C=C/c2cccs2)cc1	TRAIL sens C8 53.7 (no result: PPC-1+TRAIL kill)
O=[N+]([O-])c1ccc(Sc2ccncn2)c([N+](=O)[O-])c1	TRAIL sens C8 53 (no result: SENP6 inh, SENP8 block-1, SENP7 inh, PPC-1+TRAIL kill)
CCOC(=O)CSc1nc2cc(C)ccc2cc1C#N	TRAIL sens C8 52.6
CCc1ccc(CN(C)C(=O)CCc2nnc(CCc3ccccc3OC)o2)nc1	none
CCCCCc1cc(=O)oc2c(C(CCN3CCCC3)c3cc(OC)c(OC)c(OC)c3)c(OC)cc(OC)c12 (centres undefined)	TRAIL sens C8 53
